# Publication PMC7862700, “An all-to-all approach to the identification of sequence-specific readers for epigenetic DNA modifications on cytosine”
# What was measured:
# Test in all cases: DAPPL (digital affinity profiling via proximity ligation, sequencing); 10 mM Tris-HCl pH 7.5, 50 mM NaCl, 1 mM DTT, 4% glycerol, room temperature, 30 min; GST-TFs on glutathione beads, 16-mer random dsDNA library, 0.1% formaldehyde crosslink after washing; high values mean tight binding
# FLI1 = molecular target: T1, FLI1 (Homo sapiens, UniProt Q01543 1-452); conditions: protein: recombinant; tags: N-terminal GST; dsDNA, one strand shown
# T1 sequence: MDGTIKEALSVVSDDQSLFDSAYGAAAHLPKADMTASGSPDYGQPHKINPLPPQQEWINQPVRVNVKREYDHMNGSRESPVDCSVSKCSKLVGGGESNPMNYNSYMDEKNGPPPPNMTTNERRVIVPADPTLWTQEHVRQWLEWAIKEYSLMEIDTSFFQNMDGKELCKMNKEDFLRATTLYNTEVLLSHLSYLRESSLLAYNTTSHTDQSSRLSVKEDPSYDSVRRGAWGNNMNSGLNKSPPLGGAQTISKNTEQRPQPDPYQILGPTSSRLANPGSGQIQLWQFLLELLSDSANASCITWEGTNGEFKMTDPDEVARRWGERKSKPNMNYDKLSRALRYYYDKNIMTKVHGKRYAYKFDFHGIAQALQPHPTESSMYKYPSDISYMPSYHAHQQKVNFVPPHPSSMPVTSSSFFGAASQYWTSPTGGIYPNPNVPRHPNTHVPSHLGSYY
# Outline: (§1)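 The binding signal reported is, for every hexamer, its read frequency for a factor over its read frequency for the tag-only sample. Reads came from pools of yeast-expressed, GST-fused human transcription factors on glutathione beads, barcoded with DNA and mixed with that sample, which were incubated with 200 nmole of a random double-stranded 16-mer DNA library in Tris/NaCl/DTT/glycerol buffer at room temperature for 30 min. After washing, the pools were crosslinked with 0.1% formaldehyde, proximity-ligated with BsaI/T4 ligase for 1 h at 37 °C, PCR-amplified and sequenced on an Illumina NextSeq500.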
# ELK1 = molecular target: T2, ELK1 (Homo sapiens, UniProt P19419 1-428); conditions: protein: recombinant; tags: N-terminal GST; dsDNA, one strand shown
# T2 sequence: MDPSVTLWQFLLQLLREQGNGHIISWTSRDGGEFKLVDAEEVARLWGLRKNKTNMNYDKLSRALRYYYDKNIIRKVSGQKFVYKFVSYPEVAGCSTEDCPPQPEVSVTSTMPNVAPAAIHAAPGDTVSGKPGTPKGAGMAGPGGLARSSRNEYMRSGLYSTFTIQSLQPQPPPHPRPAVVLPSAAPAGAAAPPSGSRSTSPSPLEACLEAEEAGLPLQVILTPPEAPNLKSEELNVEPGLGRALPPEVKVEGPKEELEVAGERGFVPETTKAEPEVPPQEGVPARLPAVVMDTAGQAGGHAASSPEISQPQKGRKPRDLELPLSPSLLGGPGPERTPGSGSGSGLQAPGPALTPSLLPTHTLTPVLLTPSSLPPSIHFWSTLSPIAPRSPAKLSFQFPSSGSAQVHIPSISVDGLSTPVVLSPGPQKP
# Outline: as §1
# GABPA = molecular target: T3, GABPA (Homo sapiens, UniProt Q06546 1-454); conditions: protein: recombinant; tags: N-terminal GST; dsDNA, one strand shown
# T3 sequence: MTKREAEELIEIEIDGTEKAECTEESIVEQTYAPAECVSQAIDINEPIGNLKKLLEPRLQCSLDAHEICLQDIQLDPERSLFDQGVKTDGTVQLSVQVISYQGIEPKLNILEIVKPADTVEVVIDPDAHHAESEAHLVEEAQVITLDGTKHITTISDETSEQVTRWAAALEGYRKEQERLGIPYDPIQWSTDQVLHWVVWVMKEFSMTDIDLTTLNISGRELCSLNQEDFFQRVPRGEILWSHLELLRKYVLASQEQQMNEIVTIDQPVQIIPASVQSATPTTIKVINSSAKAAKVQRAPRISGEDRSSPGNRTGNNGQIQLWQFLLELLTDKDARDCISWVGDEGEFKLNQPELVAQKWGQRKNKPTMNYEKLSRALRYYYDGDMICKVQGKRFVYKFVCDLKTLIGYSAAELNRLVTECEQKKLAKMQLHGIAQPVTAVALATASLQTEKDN
# Outline: as §1
# ERG = molecular target: T4, ERG (Homo sapiens, UniProt P11308 1-479); conditions: protein: recombinant; tags: N-terminal GST; dsDNA, one strand shown
# T4 sequence: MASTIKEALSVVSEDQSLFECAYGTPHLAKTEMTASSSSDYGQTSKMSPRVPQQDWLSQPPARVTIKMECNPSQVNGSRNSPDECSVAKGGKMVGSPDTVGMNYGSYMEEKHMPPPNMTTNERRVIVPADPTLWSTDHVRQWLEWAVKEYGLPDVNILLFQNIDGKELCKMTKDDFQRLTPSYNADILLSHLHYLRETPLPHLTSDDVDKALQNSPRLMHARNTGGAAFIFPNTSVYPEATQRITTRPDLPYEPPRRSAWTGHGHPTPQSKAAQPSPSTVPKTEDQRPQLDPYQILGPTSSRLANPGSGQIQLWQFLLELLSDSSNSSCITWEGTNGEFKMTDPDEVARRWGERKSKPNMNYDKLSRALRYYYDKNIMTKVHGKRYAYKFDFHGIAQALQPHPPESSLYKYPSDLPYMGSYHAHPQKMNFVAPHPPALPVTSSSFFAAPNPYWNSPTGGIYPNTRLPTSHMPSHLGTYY
# Outline: as §1
# ELF1 = ELF1 (Homo sapiens, UniProt P32519 1-619); conditions: protein: recombinant; tags: N-terminal GST; dsDNA, one strand shown
# Outline: as §1
# EHF = molecular target: T5, EHF (Homo sapiens, UniProt Q9NZC4 1-300); conditions: protein: recombinant; tags: N-terminal GST; dsDNA, one strand shown
# T5 sequence: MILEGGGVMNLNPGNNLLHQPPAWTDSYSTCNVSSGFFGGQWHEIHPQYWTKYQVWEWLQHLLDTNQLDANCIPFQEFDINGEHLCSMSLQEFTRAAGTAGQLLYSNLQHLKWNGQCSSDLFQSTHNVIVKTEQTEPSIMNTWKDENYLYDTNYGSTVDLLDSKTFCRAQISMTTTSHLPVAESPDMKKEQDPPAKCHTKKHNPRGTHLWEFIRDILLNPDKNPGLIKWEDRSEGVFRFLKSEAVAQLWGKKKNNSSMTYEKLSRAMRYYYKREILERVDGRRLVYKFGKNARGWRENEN
# Outline: as §1
# SPI1 = SPI1 (Homo sapiens, UniProt P17947 1-270); conditions: protein: recombinant; tags: N-terminal GST; dsDNA, one strand shown
# Outline: as §1
# SPIB = SPIB (Homo sapiens, UniProt Q01892 1-262); conditions: protein: recombinant; tags: N-terminal GST; dsDNA, one strand shown
# Outline: as §1
# ELK3 = molecular target: T6, ELK3 (Homo sapiens, UniProt P41970 1-407); conditions: protein: recombinant; tags: N-terminal GST; dsDNA, one strand shown
# T6 sequence: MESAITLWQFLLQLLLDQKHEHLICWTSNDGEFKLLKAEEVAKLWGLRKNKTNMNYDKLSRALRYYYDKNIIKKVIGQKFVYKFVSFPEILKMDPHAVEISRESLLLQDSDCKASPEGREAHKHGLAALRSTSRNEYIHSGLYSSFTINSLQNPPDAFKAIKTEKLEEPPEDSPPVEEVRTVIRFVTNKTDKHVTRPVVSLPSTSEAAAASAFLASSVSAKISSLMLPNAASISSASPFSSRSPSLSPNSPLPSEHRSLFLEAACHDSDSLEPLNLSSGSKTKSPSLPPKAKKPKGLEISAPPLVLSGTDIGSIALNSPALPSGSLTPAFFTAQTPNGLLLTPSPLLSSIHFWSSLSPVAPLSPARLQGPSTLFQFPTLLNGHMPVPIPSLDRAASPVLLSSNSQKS
# Outline: as §1
# FEV = molecular target: T7, FEV (Homo sapiens, UniProt Q99581 1-238); conditions: protein: recombinant; tags: N-terminal GST; dsDNA, one strand shown
# T7 sequence: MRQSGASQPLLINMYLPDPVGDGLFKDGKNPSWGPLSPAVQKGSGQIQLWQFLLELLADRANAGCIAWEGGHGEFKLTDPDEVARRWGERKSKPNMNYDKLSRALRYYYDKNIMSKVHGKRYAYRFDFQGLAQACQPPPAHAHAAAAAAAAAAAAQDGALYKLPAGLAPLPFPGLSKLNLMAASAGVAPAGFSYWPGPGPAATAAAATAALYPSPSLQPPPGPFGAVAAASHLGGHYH
# Outline: as §1
# ETV5 = ETV5 (Homo sapiens, UniProt P41161 1-510); conditions: protein: recombinant; tags: N-terminal GST; dsDNA, one strand shown
# Outline: as §1
# HSF1 = HSF1 (Homo sapiens, UniProt Q00613 1-529); conditions: protein: recombinant; tags: N-terminal GST; chain copies: 3; dsDNA, one strand shown
# Outline: as §1
# ELF4 = ELF4 (Homo sapiens, UniProt Q99607 1-663); conditions: protein: recombinant; tags: N-terminal GST; dsDNA, one strand shown
# Outline: as §1
# ELK4 = molecular target: T8, ELK4 (Homo sapiens, UniProt P28324-2 1-405); conditions: protein: recombinant; tags: N-terminal GST; dsDNA, one strand shown
# T8 sequence: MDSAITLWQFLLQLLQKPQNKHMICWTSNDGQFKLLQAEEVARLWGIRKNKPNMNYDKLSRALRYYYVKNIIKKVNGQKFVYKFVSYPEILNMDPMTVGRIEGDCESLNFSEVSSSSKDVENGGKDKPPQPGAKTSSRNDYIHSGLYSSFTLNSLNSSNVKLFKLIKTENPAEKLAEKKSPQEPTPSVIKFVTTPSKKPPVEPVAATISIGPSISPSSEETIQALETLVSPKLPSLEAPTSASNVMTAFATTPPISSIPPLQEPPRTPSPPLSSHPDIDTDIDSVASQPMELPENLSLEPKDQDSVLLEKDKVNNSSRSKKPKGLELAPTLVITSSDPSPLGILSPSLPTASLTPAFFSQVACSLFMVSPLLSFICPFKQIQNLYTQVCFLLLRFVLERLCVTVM
# Outline: as §1
# ETV2 = molecular target: T9, ETV2 (Homo sapiens, UniProt O00321 1-342); conditions: protein: recombinant; tags: N-terminal GST; dsDNA, one strand shown
# T9 sequence: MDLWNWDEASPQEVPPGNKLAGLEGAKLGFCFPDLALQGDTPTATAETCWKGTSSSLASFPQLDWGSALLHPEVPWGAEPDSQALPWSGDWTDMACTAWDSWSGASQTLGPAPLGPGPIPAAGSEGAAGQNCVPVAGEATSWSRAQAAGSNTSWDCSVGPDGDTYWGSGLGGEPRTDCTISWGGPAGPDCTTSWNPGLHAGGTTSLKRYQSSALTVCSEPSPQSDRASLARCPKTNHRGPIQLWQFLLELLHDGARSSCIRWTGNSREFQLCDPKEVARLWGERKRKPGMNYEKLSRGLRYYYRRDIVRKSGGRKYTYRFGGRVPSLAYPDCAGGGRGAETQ
# Outline: as §1
# ELF3 = molecular target: T10, ELF3 (Homo sapiens, UniProt P78545 1-371); conditions: protein: recombinant; tags: N-terminal GST; dsDNA, one strand shown
# T10 sequence: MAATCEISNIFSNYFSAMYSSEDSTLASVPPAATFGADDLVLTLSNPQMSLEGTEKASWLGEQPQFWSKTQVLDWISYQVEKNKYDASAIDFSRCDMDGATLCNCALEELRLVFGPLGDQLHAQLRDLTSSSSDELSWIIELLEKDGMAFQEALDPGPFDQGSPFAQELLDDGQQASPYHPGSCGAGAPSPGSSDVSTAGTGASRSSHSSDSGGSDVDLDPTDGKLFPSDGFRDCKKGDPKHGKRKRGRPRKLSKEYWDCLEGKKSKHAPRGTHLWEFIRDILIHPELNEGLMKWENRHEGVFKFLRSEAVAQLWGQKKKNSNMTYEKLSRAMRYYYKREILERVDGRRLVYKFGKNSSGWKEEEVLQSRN
# Outline: as §1
# CRX = CRX (Homo sapiens, UniProt O43186 1-299); conditions: protein: recombinant; tags: N-terminal GST; dsDNA, one strand shown
# Outline: as §1
# ETV1 = ETV1 (Homo sapiens, UniProt P50549 1-477); conditions: protein: recombinant; tags: N-terminal GST; dsDNA, one strand shown
# Outline: as §1
# Sequence of ETV5 (P41161 whole entry): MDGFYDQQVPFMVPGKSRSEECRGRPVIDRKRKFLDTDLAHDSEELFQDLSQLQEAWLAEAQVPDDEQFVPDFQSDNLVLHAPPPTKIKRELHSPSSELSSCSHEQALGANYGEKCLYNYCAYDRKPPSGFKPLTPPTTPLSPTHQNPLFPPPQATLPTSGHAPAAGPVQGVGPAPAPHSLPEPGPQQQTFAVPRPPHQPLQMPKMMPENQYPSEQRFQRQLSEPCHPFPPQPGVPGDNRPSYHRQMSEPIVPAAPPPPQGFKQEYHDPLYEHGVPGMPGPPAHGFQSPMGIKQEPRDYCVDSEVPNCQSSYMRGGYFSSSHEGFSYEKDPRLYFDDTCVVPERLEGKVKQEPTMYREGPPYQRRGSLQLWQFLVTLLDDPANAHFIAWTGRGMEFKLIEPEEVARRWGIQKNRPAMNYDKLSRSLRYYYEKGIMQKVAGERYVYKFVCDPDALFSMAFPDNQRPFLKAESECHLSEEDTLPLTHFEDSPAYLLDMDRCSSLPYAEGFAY
# Sequence of ELF1 (P32519 whole entry): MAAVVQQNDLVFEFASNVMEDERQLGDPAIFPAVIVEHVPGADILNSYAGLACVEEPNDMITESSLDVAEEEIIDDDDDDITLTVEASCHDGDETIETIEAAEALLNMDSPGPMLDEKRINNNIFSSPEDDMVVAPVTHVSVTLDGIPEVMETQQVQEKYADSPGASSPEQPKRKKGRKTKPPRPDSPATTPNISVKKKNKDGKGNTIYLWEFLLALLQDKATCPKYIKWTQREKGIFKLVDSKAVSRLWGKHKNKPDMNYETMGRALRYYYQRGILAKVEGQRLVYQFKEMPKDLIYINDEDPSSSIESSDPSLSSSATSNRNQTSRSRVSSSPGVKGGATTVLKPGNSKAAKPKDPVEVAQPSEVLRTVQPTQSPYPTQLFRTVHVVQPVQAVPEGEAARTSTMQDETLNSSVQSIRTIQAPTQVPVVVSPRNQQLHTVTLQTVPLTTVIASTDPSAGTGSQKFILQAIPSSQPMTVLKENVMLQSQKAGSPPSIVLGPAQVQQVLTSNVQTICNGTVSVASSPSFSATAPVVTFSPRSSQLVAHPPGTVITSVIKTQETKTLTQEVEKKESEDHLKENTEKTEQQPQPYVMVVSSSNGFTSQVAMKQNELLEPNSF
# Sequence of ELF4 (Q99607 whole entry): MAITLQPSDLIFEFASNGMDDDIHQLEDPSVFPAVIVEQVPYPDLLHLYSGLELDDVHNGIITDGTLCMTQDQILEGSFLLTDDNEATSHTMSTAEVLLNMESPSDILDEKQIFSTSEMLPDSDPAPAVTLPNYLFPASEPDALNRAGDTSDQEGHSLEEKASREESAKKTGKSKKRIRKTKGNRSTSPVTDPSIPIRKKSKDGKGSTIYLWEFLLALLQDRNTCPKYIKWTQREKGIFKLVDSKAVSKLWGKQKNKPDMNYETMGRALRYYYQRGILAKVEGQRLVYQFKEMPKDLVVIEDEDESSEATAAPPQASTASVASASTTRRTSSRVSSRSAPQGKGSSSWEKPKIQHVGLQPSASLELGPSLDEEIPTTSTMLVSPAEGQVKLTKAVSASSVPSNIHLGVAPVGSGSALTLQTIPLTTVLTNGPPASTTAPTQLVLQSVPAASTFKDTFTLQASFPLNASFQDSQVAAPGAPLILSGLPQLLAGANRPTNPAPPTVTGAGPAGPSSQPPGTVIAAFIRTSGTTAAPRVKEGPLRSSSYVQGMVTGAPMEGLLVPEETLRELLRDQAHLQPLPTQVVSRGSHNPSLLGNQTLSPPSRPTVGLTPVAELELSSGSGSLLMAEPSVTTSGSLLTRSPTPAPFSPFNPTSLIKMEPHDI
# Sequence of CRX (O43186 whole entry): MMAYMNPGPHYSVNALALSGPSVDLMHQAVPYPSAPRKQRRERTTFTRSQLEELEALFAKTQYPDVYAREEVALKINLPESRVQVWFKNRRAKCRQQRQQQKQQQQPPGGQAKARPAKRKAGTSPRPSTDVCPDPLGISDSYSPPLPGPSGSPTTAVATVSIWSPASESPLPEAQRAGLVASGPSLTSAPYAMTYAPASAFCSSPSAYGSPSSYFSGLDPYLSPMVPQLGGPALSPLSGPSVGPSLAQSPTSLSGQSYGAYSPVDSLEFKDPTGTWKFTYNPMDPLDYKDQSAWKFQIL
# Sequence of ETV1 (P50549 whole entry): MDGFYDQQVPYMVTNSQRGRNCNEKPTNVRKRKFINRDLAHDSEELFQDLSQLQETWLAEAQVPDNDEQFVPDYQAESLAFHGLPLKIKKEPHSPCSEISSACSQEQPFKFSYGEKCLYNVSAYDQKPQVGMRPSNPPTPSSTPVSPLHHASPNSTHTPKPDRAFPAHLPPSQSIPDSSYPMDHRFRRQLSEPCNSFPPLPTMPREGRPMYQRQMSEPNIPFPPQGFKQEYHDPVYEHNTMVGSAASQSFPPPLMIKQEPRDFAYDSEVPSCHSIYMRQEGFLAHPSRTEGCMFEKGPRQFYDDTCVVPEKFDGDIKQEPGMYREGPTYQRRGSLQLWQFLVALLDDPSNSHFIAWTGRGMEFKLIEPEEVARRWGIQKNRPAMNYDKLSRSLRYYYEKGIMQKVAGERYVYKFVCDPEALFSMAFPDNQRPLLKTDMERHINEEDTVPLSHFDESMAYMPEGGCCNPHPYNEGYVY
# Sequence of SPIB (Q01892 whole entry): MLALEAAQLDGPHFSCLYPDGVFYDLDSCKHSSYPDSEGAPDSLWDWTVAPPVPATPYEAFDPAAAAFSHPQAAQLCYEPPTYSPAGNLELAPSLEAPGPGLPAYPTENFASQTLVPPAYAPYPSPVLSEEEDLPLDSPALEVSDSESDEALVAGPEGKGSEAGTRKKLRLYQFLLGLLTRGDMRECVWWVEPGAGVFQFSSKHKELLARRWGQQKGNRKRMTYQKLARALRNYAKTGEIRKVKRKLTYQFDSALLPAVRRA
# Sequence of HSF1 (Q00613 whole entry): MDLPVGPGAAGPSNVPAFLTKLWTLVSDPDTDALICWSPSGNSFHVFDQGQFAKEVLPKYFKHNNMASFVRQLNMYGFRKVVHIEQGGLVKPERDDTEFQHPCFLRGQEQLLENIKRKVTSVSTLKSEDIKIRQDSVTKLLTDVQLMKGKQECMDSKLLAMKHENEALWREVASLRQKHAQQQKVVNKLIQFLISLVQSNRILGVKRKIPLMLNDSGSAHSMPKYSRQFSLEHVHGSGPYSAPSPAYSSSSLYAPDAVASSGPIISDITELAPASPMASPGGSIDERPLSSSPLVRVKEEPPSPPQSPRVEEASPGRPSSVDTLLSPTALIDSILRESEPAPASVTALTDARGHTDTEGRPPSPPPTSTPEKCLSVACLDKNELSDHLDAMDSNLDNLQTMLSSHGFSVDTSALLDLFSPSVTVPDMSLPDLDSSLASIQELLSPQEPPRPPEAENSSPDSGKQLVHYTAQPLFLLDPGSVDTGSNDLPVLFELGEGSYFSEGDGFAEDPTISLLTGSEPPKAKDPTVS
sequence,measurement,setting,value
TAACCA,binding signal,FLI1,"1.12 fold enrichment (6-mer frequency, TF over GST control)"
same,binding signal,ELK1,"1.12 fold enrichment (6-mer frequency, TF over GST control)"
same,binding signal,GABPA,"1.08 fold enrichment (6-mer frequency, TF over GST control)"
same,binding signal,ERG,"1.12 fold enrichment (6-mer frequency, TF over GST control)"
same,binding signal,ELF1,"1.11 fold enrichment (6-mer frequency, TF over GST control)"
same,binding signal,EHF,"1.15 fold enrichment (6-mer frequency, TF over GST control)"
same,binding signal,SPI1,"1.06 fold enrichment (6-mer frequency, TF over GST control)"
same,binding signal,SPIB,"1.11 fold enrichment (6-mer frequency, TF over GST control)"
same,binding signal,ELK3,"1.16 fold enrichment (6-mer frequency, TF over GST control)"
same,binding signal,FEV,"1 fold enrichment (6-mer frequency, TF over GST control)"
same,binding signal,ETV5,"1.06 fold enrichment (6-mer frequency, TF over GST control)"
same,binding signal,HSF1,"1.16 fold enrichment (6-mer frequency, TF over GST control)"
same,binding signal,ELF4,"1.16 fold enrichment (6-mer frequency, TF over GST control)"
same,binding signal,ELK4,"1.04 fold enrichment (6-mer frequency, TF over GST control)"
same,binding signal,ETV2,"1.12 fold enrichment (6-mer frequency, TF over GST control)"
same,binding signal,ELF3,"1.1 fold enrichment (6-mer frequency, TF over GST control)"
same,binding signal,CRX,"1.31 fold enrichment (6-mer frequency, TF over GST control)"
same,binding signal,ETV1,"1.02 fold enrichment (6-mer frequency, TF over GST control)"
